Assay outcomes as filed in PubChem BioAssay.
HEK293 viab = reduces viability of HEK-293 SNCA reporter cells; HEK-293-SNCA-luc viability, GF-AFC fluorescence, 24 h; Potency, µM (doses to about 57.1 µM), for inactives: top-dose activity change, negative = cytotoxicity, most hits filed as cytotoxic; 150,000 tested, 0.12% active; AID 1671193;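 note: potency is the fitted concentration of half-maximal effect; 0% = DMSO-treated cells and -100% = medium-only wells without cells; nearly all actives have a fitted effect of over 30% in size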
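HEK-293-SNCA-luc cells (1500/well) plated 24 h, then exposed 24 h to a dilution series; GF-AFC added 30 min at 37C, fluorescence 405/540 nm; normalised to medium-only and DMSO wells, Hill fit.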
HEK cytotox = cytotoxic compounds in HEK 293 cells; HEK 293 viability, ATP luminescence (CellTiter-Glo), 48-72 h; 94,000 tested, 6.6% active; Potency, µM (series often up to 115 µM), inactives show at the highest dose activity change, negative = cytotoxicity, usual class: inhibitors; AID 1345083; note: potency is the fitted concentration of half-maximal effect; % is set by controls: 0 for no effect and ±100 for the full control effect; nearly all actives have a fitted effect of over 60% in size
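CellTiter-Glo luminescence (cellular ATP) was read after 48 or 72 hr of compound exposure at 37 degree Celsius. Cells were HEK 293 plated at 250 cells/well.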
FLuc inh-1 = inhibitors of firefly (Photinus pyralis) luciferase; P08659; 76,000 tested, 2.5% active; purified P. pyralis luciferase, luminescence, biochemical; Potency, µM (highest dose often 115 µM), most hits filed as inhibitors; note: potency is the fitted concentration of half-maximal effect; % is set by controls: 0 for no effect and ±100 for the full control effect; nearly all actives have a fitted effect of over 65% in size
Target sequence (P08659 whole entry, looked up): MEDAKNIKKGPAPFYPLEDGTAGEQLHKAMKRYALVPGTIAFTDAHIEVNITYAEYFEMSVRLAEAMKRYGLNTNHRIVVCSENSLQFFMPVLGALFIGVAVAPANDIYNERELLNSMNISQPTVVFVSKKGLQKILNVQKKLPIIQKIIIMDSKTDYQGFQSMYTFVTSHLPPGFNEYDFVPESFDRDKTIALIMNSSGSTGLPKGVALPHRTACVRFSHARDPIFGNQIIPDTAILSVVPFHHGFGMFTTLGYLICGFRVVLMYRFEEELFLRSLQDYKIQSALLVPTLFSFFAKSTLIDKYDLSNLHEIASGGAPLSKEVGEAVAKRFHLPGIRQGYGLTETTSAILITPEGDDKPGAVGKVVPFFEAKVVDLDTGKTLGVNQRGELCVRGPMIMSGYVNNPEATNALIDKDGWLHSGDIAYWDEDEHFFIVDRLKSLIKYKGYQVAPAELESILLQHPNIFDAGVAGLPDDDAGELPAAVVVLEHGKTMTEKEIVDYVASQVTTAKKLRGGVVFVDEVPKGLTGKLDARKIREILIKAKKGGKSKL
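Luminescence read by CCD imaging after purified firefly luciferase (10nM final) was added to substrate buffer holding 10uM D-luciferin and 10uM ATP, pH 7.5, pre-dosed with compound.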
IP6K1 inhibitor = IP6K1 kinase inhibition; Q92551; IP6K1 kinase, ADP-Glo luminescence, 2 h; stronger effect = lower value; AID 1645851; activity change, % (series mostly up to about 58 µM); 140,000 tested, 0.81% active; in the data active = activity change below about -25%; note: % is set by controls: 0 for no effect and ±100 for the full control effect
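ADP-Glo luminescence measures ADP made by human IP6K1 during a 2 h RT reaction with ATP/IP6 (mix at 1.3 mM/130 uM); top library doses 57.5 and 19.1 uM final.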
3T3 cytotox = cytotoxic compounds in NIH 3T3 cells. NIH 3T3 viability, CellTiter-Glo ATP luminescence, 48-72 h. Potency, µM (series often up to 96.7 µM), inactives show at the highest dose activity change, negative = cytotoxicity, actives largely listed as inhibitors. 94,000 tested, 4.3% active. AID 1345082; note: potency is the fitted concentration of half-maximal effect; % is set by controls: 0 for no effect and ±100 for the full control effect; nearly all actives have a fitted effect of over 55% in size
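NIH 3T3 cells at 400 cells/well received 23 nL of compound by pintool and were incubated 48 or 72 h at 37 °C. Viability was read as ATP-coupled CellTiter-Glo luminescence.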
SNCA expr inhib = reduces expression of the alpha-synuclein gene; HEK-293 SNCA-luciferase knock-in, luminescence, 24 h; Potency, µM (series often up to 57.2 µM), without a hit: at the top dose activity change, negative = inhibition, hits mostly inhibitors; 140,000 tested, 0.17% active;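 note: potency is the fitted concentration of half-maximal effect; plate controls were DMSO cells for no effect and cell-free wells for full effect; nearly all actives have a fitted effect of over 45% in size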
FLuc SDR -ATP = firefly luciferase binding stabilization, ATP absent. shares compounds with FLuc inh-1. Purified FLuc-C-HiBiT, Nano-Glo HiBiT luminescence, no ATP. Potency, µM (top dose mostly 32.7 µM), for the others: at the top dose activation (signal gain), usual class: activators. 1,300 tested, 7.8% active; note: potency is the fitted concentration of half-maximal effect; nearly all actives have a fitted effect of over 55% in size
FLuc SDR ATP = binders stabilizing firefly luciferase, plus ATP | purified FLuc-C-HiBiT + ATP, HiBiT complementation luminescence | shares compounds with FLuc inh-1 | AID 1963319 | Potency, µM (series often up to 32.7 µM), inactives show at the top dose activation (gain of signal), actives largely listed as activators | 1,300 tested, 8.7% active;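 note: signal reports ligand binding via conformational change of the enzyme rather than luciferase catalysis; potency is the fitted concentration of half-maximal effect; % of control where 0% means no effect; nearly all actives have a fitted effect of over 55% in size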
FLuc inh-2 = inhibitors of firefly luciferase enzymatic activity | purified FLuc-C-HiBiT enzyme, luciferin luminescence | 1,300 tested, 42% active | Potency, µM (top dose mostly 32.7 µM), for inactives: at the top dose activity change, negative = inhibition, hits mostly inhibitors | shares compounds with FLuc inh-1 | AID 1963320; note: potency is the fitted concentration of half-maximal effect; % is set by controls: 0 for no effect and ±100 for the full control effect; nearly all actives have a fitted effect of over 70% in size
* hit, by the source's call; i = inactive; u = inconclusive; x = no result given; [ ] = dose if it differs, or a comment. The list is not random: actives were taken first. Their share in the collection is about 7.3%. Unless noted, calls come from the whole dose curve; as a rule, active = well fitted curve in the direction sought with a large enough effect; inconclusive = small, poorly fitted or top-dose-only effect, or another doubt; inactive = no such curve, though single readings can be large; an effect the other way counts as inactive or inconclusive.

SMILES	HEK293 viab	HEK cytotox	FLuc inh-1	IP6K1 inhibitor	3T3 cytotox	SNCA expr inhib	FLuc SDR -ATP	FLuc SDR ATP	FLuc inh-2
COc1cc(Cl)ccc1-c1cccc(CCOc2cnc3c(ccn3CC(=O)O)c2)c1	-2.6%[87.6 µM]	u	i	-3.0	u	-9.2%[87.6 µM]	x	x	x
Cc1nc(C(=O)N2CCCC(c3[nH]ncc3Cc3ccccc3)C2)cs1 (centres undefined)	-20.0%	u	i	-7.1	u	6.4%	x	x	x
COc1ccc(CCC(=O)N[C@@H]2CN(c3ncccn3)C[C@H]2CO)cc1	1.7%	-32.4%	i	12.9	-16.3%	-6.1%	x	x	x
Cc1ccc2nc(-c3ccc(N)cc3)sc2c1S(=O)(=O)O	x	x	x	x	x	x	u	u	2.48µM*
CN1C(=O)[C@@H]2C[C@@H](CN2Cc2ccccc2)Oc2ccccc21	-4.1%[87.6 µM]	3.4%[172 µM]	i	6.8	-7.1%[138 µM]	0.9%[87.6 µM]	x	x	x
COc1ccc(C(=O)Nc2cc(C)c(O)c(-c3nc4ccccc4s3)c2)cc1OC	-12.4%	x	x	15.4	x	-14.9%	21.3%	12.5%	u
O=C(c1ccc(F)cc1)N1CCCN(Cc2ccc3c(c2)OCO3)c2ccccc21	-9.2%	u	i	1.2	u	-20.1%	x	x	x
O=C(NC1CCN(Cc2ccc(-c3ccsc3)cc2)C1)C1CCCC1 (centres undefined)	4.8%[87.6 µM]	i	x	-9.3	-5.2%[138 µM]	-20.2%[87.6 µM]	x	x	x
COc1ccc(C(=O)Oc2ccc(C(c3c(C)[nH][nH]c3=O)c3c(C)[nH][nH]c3=O)cc2)cc1	-9.7%	x	x	2.9	x	54.3%	9.4%	12.4%	u
Cc1ccc(C)c(OCc2cc(C(=O)N3CCC(N4CCSCC4)CC3)no2)c1	-9.0%	u	i	-3.3	u	-8.9%	x	x	x
CN1CCN(C(=O)c2ccc3c(c2)NC(C)(CCCCc2ccccc2)CO3)CC1=O (centres undefined)	5.7%[87.6 µM]	u	i	-14.4	u	u	x	x	x
COc1ccc(-n2nc(C)c([C@@H]3C=C[C@@H](NC(=O)Nc4cccc(C#N)c4)C3)c2C)cc1	-10.7%[87.6 µM]	89.1µM*	7.94µM*	-2.9	u	130.6%[87.6 µM]	12.9%[49.3 µM]	10.9%[49.3 µM]	u
CN(C)c1ccc(CN2CC[C@H](c3nc4ncccc4[nH]3)C2)cc1	1.1%[87.6 µM]	-22.7%[172 µM]	i	11.9	-9.7%[174 µM]	-14.8%[87.6 µM]	x	x	x
COCC(=O)N1CCN(C(=O)c2cccc(-c3ccccc3OC)c2)CC1	-17.5%[12.5 µM]	i	x	-4.3	0.2%	14.5%	x	x	x
COc1ccc(N2CC3CCC(C2)N3C(C)=O)cc1	-9.3%[87.6 µM]	-8.6%[172 µM]	x	7.5	-15.1%[138 µM]	10.5%[87.6 µM]	x	x	x
COCC(=O)NC1CCCN(Cc2cccc(-c3ccc(C)c(Cl)c3)c2)C1 (centres undefined)	-5.1%	u	x	23.3	u	12.7%	x	x	x
Cc1noc(-c2cccn3c(CNC(=O)c4ccc(C(C)(C)C)cc4)nnc23)n1	7.7%	u	7.94µM*	5.2	-29.9%	29.1%	u	u	9.89µM*
Cc1ccc2nc([C@H]3CCN(Cc4cccs4)C3)[nH]c2c1	0.3%[87.6 µM]	56.2µM*	7.08µM*	-5.1	u	8.4%[87.6 µM]	15.6%[49.3 µM]	17.4%[49.3 µM]	u
O=C(c1ccc(C(F)(F)F)cc1)N1CCC2(CC1)C(=NC1CCCCC1)NC(=O)N2c1cc(F)cc(F)c1	-3.1%	0.2%	x	-13.0	u	0.9%	x	x	x
CCOC(=O)N1CCN(Cc2nc3cc(NC(=O)c4ccccc4[N+](=O)[O-])ccc3n2C(C)C)CC1	-1.6%	x	x	-13.9	x	-5.9%	x	x	x
CC1=C[C@@H](CNC(=O)C2CC2)[C@H](C(C)C)C[C@H]1CC(=O)Nc1ccccn1	u	-22.3%[172 µM]	i	-3.6	-38.0%[174 µM]	u	x	x	x
